Source: PubChem (several laboratories)
The list is not random: actives were taken first. Their share in the collection is about 2.3%.
Jurkat NFkB inh: lowers PMA/ionomycin-induced NF-kB signal in Jurkat cells; PMA/ionomycin-induced NF-kB luciferase reporter, luminescence; inhibition, % at 4 µM; 0.53% of 330,000 active; in the data active = inhibition above about 50%
TRPM1 prom inh: inhibitors of MITF-driven TRPM1 promoter in melanoma cells | SK-MEL-5 TRPM1 promoter luciferase, 24 h | inhibition, % at 12.5 µM | 0.83% of 330,000 active;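 active = mean inhibition across replicates of 60% or more, whatever share of single replicates reaches that level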
Gli-Sufu antag: blocks Gli-Sufu signaling in a luciferase reporter | 0.74% of 340,000 active | inhibition, % at 5 µM | AID 588413 | Sufu-KO-LIGHT fibroblasts, Gli luciferase reporter luminescence;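 active = inhibition above about 55%, limit read from the data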;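 also: 0% = DMSO-treated cells and 100% = wells with medium but no cells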
Shn3 inh set2: inhibitors of Schnurri-3 3'UTR reporter in osteoblasts; Clone20 osteoblast Shn3 3'UTR firefly luciferase, 24 h; inhibition, % at 12.5 µM; 0.52% of 360,000 active; AID 588674;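 active = mean inhibition of at least 75% with every replicate also reaching 75%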;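 also: 0% = median of neutral control wells and 100% = pilot-screen positive control compound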
LMP1 NFkB inh: Epstein-Barr LMP1 NF-kappaB reporter inhibition; LMP1-induced NF-kappaB luciferase reporter cells, luminescence; inhibition, % at 12.5 µM; 0.69% of 350,000 active; AID 504558; in the data active = inhibition above about 41%;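 also: 0% = neutral control wells and 100% = reference inhibitor control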
697 NFkB inh: inhibitors of the PMA/ionomycin-induced NF-kB reporter in 697 B cells. 0.33% of 330,000 active. inhibition, % at 4 µM. 697 B-cell NF-kB luciferase reporter, 16 h. AID 435022; in the data active = inhibition above about 35%
Jurkat NFkB conf: inhibitors of the PMA/ionomycin-induced NF-kB reporter in Jurkat cells, retest. shares compounds with Jurkat NFkB inh. Jurkat NF-kB luciferase, 16 h. inhibition, % at 4 µM. 27% of 2,700 active. AID 435020;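 active = inhibition reaching about 45% at 4 µM in either replicate, limit read from the data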;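 also: plate controls were PMA/ionomycin stimulated DMSO wells for no effect and unstimulated DMSO wells for full effect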
* hit, by the source's call; ? = inconclusive; nt = no result shown.

SMILES	Jurkat NFkB inh	TRPM1 prom inh	Gli-Sufu antag	Shn3 inh set2	LMP1 NFkB inh	697 NFkB inh	Jurkat NFkB conf
COc1cccc(C(=O)Nc2ncc3c(n2)CC(C)CC3=O)c1 (stereo not drawn)	-10	-4	-6	-30	-8	5	nt
O=C(Cc1cccs1)N/N=C\c1ccc([N+](=O)[O-])s1	22	52	5	14	-6	-10	nt
COC(=O)c1ccc(C(=O)NC2CCCc3c2cnn3-c2ccc(C)c(C)c2)cc1 (stereo not drawn)	60*	30	33	54	23	-17	59*
Cc1c(C#N)c(NC(=O)CCl)n(Cc2ccccc2)c1C	20	81*	-6	95*	-40	17	nt
CCOC(=O)C(NC(=O)OC(C)C)(Nc1nccs1)C(F)(F)F (stereo not drawn)	-15	3	-5	-16	-7	7	nt
CC/C(=N\NC(=O)c1csc(C)c1C)c1cccs1	-157	-82	-107	-54	-33	-157	-29
NS(=O)(=O)c1ccc2nc(NC(=O)Nc3ccccc3F)sc2c1	-164	-73	-97	-49	-78	-224	-112
C=C1C(=O)[C@@]23[C@H](O)C[C@@H]4C(C)(C)CC[C@H](O)[C@@]4(C)[C@@H]2CC[C@@H]1[C@H]3O	71*	93*	80*	98*	94*	-99	37
CC1(C)Cc2nc3sc4c(=O)n(CC(=O)NCc5ccco5)cnc4c3cc2CO1	50*	4	-26	-41	8	-21	4
COc1cc2c(cc1OC)C(COc1ccc([N+](=O)[O-])cc1)N(C(C)=O)CC2 (stereo not drawn)	68*	1	4	51	12	-42	24
COc1cc(C2C(C#N)=C(N)Oc3cc(N(C)C)ccc32)cc2c1OCO2 (stereo not drawn)	67*	?	45	28	-3	-107	48*
CCOc1cccc(CN2CCN(CCCc3ccccc3)C(CCO)C2)c1O (stereo not drawn)	5	16	43	-27	5	-42	nt
O=C(CSc1nnc(-c2cccc(Br)c2)o1)N1CCOCC1	-5	-35	-22	-3	-8	-13	nt
CCC(C)NC(=O)c1nc2c(nnn2Cc2ccccc2Cl)c(=O)[nH]1 (stereo not drawn)	-19	3	3	-20	8	5	nt
CC(=O)Nc1ccc(OCC(=O)NCCc2ccc(Cl)cc2)cc1	1	-8	-9	11	0	-2	nt
COc1ccc2[nH]c(=O)c(CN(Cc3cccs3)S(=O)(=O)c3c(C)ccc4nsnc34)cc2c1	57*	8	6	75	26	-51	27
COC(=O)c1sc2nc3c(cc2c1N)CCCC3	-153	7	-147	-77	-13	-97	-27
CN(C)/C=N/S(=O)(=O)c1cccn1-c1ncc(C(F)(F)F)cc1Cl	-2	-6	13	-19	0	-12	nt
Nc1nnc(SCCOc2cccc(Br)c2)s1	-12	-47	-15	-27	-38	3	nt
CCC(=O)N1CCc2cc(-c3csc(NC(=O)c4ccco4)n3)ccc21	-32	-64	-23	-33	-15	-29	nt
CN(C)CCNC(=O)C(=O)Nc1ccc2c(c1)N(S(=O)(=O)c1cccs1)CCC2	65*	21	1	7	0	9	14
O=C(N/N=C/c1cccnc1)c1cccc(Br)c1	-11	-4	-17	-15	11	-3	nt
CCCCCCCCCn1cc(C(C)=O)c(=O)[nH]c1=O	-3	1	4	15	-6	5	nt
Cc1ccc(C(C(=O)NC2CCCCC2)N2CCC3(CC2)OCCO3)cc1 (stereo not drawn)	-16	-1	-7	-3	-4	2	nt
COc1ccc(C(=O)Nc2ccc(Cl)cc2C(=O)NCc2ccco2)cc1	52*	9	4	16	8	-42	4
SMILES	Jurkat NFkB inh	TRPM1 prom inh	Gli-Sufu antag	Shn3 inh set2	LMP1 NFkB inh	697 NFkB inh	Jurkat NFkB conf
CC(=O)OCC1=C(C(=O)O)N2C(=O)C(NC(=O)c3ccc(COc4c(C)cccc4Cl)o3)C2SC1 (stereo not drawn)	-10	-4	8	1	-3	-13	nt
CCOc1cc(N2CCOCC2)c(OCC)cc1NC(=O)c1cc(S(=O)(=O)N2CCOCC2)ccc1F	62*	13	2	10	-5	-4	23
O=c1c2ccccc2oc2ccc(-c3ccc4[nH]ccc4c3)cc12	-172	-111	-85	7	-49	-218	-90
Cc1cc(S(=O)(=O)N2CCN(c3ccccn3)CC2)ccc1F	-4	-3	0	19	-1	-3	nt
COc1cc2sc3ccc(-c4ccc(N(C)C)nc4)cc3c(=O)c2cc1OC	-159	nt	nt	nt	nt	-161	-79
Cc1cccc(N2CCN(C(=O)c3c(-c4ccccc4)noc3C)CC2)c1C	68*	6	27	-1	27	-51	41
CCN(C(=O)/C=C/c1ccc2c(c1)OCO2)c1ccccc1	-9	-24	-13	-11	8	10	nt
NC(N)=Nc1nc(C2COc3ccccc3O2)cs1 (stereo not drawn)	-167	-42	-65	-59	-15	-239	-87
COc1ccc(-c2cc(C(=O)NCC(C)C)no2)cc1	-157	-80	-92	-43	4	-138	-90
NC(=O)C1CCN(C2=C(NS(=O)(=O)c3ccccc3)C(=O)c3ccccc3C2=O)CC1	10	32	14	10	-3	30	nt
CCc1ccccc1N(C)S(=O)(=O)c1ccc(-c2cc(C)no2)s1	55*	21	37	74	11	-69	28
COc1ccc(Nc2ccnc3ccccc23)cc1	11	-3	-6	4	15	4	nt
CC1(C(=O)NS(=O)(=O)c2ccccc2)CCN1C(=O)Cc1ccccc1Cl (stereo not drawn)	nt	nt	nt	5	nt	nt	nt
CCOC(=O)c1ccc(NC(=O)C2CC3CCC2C3)cc1 (stereo not drawn)	-154	nt	-92	-27	nt	-164	-116
O=C(Nc1ccc2oc(-c3cccnc3)nc2c1)c1ccc(Br)o1	-17	10	20	0	7	-39	nt
CCOc1ccccc1C1CC(=O)Nc2cc3c(cc21)OCCO3 (stereo not drawn)	70*	9	46	61	12	-5	57*
Cc1ccc(O)c(NC(=O)C2CC(c3cccc(Br)c3)=NO2)c1 (stereo not drawn)	63*	-1	20	13	3	8	25
Cn1c(C(=O)Nc2ccc3c(c2)OCCO3)cc2sccc21	-190	-36	-91	-11	-39	-195	-104
CCN1CCN(C(=O)c2sc3nc(C)nc(N4CCC(C)CC4)c3c2C)CC1	-9	-2	5	4	-1	-10	nt
CCc1cccc2c(C(=O)CN3C(=O)NC4(CCCCCC4)C3=O)c[nH]c12	94*	-97	-6	48	-136	-15	16
O=C(Nc1cccnc1)c1cc2c(ccc3ccccc32)o1	-165	-53	-108	-46	0	-5	-115
C/C(=N\NC(=O)c1c([N+](=O)[O-])c(C)nn1C)c1ccc(NC(=O)C2CCCC2)cc1	53*	19	40	33	0	9	50*
CCn1cc(C(=O)NCc2ccc3c(c2)OCO3)c(=O)c2cc(F)c(N3CCN(C(=O)c4ccco4)CC3)cc21	14	16	19	51	21	-10	nt
